{"source": "PubChem BioAssay AID1076", "about": "(NMMLSC, 2008)", "note": "Active and inactive are the calls of the source.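 The calls were made as follows: active = cell event count below 40, meaning activity score above 60 where score is 100 minus count; inactive = the rest.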"}
{"test": "LNCaP cell loss by flow event count, confirmation, cytotoxicity control for prostate differentiation activator project, single point (AID 1076);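 also: counts scatter-gated live cells after medium removal discards detached dead cells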", "settings": "flow cytometry event count, 4 d, at 100 µM, stronger effect = lower value"}
{"smiles": "C[C@H]1CCC/C=C/C2C[C@H](O)CC2[C@H](O)/C=C/C(=O)O1", "note": "(stereo not given in full)", "cell event count": "23 (active)"}
{"smiles": "Cc1cc(OCC(=O)O)c2c3c(c(=O)oc2c1)CCCC3", "cell event count": "175 (inactive)"}
{"smiles": "CCn1c(=O)cc(OCC(=O)N2CCC3(CC2)OCCO3)c2ccccc21", "cell event count": "210 (inactive)"}
{"smiles": "Cc1nc2ccccc2c(=O)n1-c1ccc(F)cc1", "cell event count": "282 (inactive)"}
{"smiles": "CCOc1ccc(C2SCC(=O)Nc3c2c(=O)[nH]n3C2CCCCCC2)cc1", "note": "(stereo not given)", "cell event count": "18 (inactive)"}
{"smiles": "Cc1ccc2c(c1)[C@@H]1CN(C)CC[C@@H]1N2C(=O)Nc1cccc(C(F)(F)F)c1", "cell event count": "13 (inactive)"}
{"smiles": "O=C(COc1ccc2ccccc2c1)N1CCN(C2CCN(Cc3ccccc3)CC2)CC1", "cell event count": "35 (inactive)"}
{"smiles": "CCn1c(=O)cc(OCC(=O)N2CCN(Cc3ccc4c(c3)OCO4)CC2)c2ccccc21", "cell event count": "12 (inactive)"}
{"smiles": "Clc1ccc(COC(Cn2ccnc2)c2ccc(Cl)cc2Cl)cc1", "note": "(stereo not given)", "cell event count": "11 (inactive)"}
{"smiles": "Cc1ccc(Cn2c(C)c3cnn(CC(=O)N4CCC5(CC4)OCCO5)c(=O)c3c2C)cc1", "cell event count": "66 (inactive)"}
{"test": "LNCaP cell loss by flow event count, confirmation, cytotoxicity control for prostate differentiation activator project, single point (AID 1076);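 also: counts scatter-gated live cells after medium removal discards detached dead cells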", "settings": "flow cytometry event count, 4 d, event count, at 10 µM, stronger effect = lower value"}
{"smiles": "C[C@H]1CCC/C=C/C2C[C@H](O)CC2[C@H](O)/C=C/C(=O)O1", "note": "(stereo not given in full)", "cell event count": 26}
{"smiles": "Cc1cc(OCC(=O)O)c2c3c(c(=O)oc2c1)CCCC3", "cell event count": 157}
{"smiles": "CCn1c(=O)cc(OCC(=O)N2CCC3(CC2)OCCO3)c2ccccc21", "cell event count": 411}
{"smiles": "Cc1nc2ccccc2c(=O)n1-c1ccc(F)cc1", "cell event count": 155}
{"smiles": "CCOc1ccc(C2SCC(=O)Nc3c2c(=O)[nH]n3C2CCCCCC2)cc1", "note": "(stereo not given)", "cell event count": 101}
{"smiles": "Cc1ccc2c(c1)[C@@H]1CN(C)CC[C@@H]1N2C(=O)Nc1cccc(C(F)(F)F)c1", "cell event count": 122}
{"smiles": "O=C(COc1ccc2ccccc2c1)N1CCN(C2CCN(Cc3ccccc3)CC2)CC1", "cell event count": 324}
{"smiles": "CCn1c(=O)cc(OCC(=O)N2CCN(Cc3ccc4c(c3)OCO4)CC2)c2ccccc21", "cell event count": 240}
{"smiles": "Clc1ccc(COC(Cn2ccnc2)c2ccc(Cl)cc2Cl)cc1", "note": "(stereo not given)", "cell event count": 82}
{"smiles": "Cc1ccc(Cn2c(C)c3cnn(CC(=O)N4CCC5(CC4)OCCO5)c(=O)c3c2C)cc1", "cell event count": 202}
